Laboratory results from PMC8384837, “Expanding the binding specificity for RNA recognition by a PUF domain”.

What follows are sequences tested against PUM1 PUF domain R5-KRS (Homo sapiens, UniProt Q14671 828-1176, C1007K;Q1011S) (assay: yeast three-hybrid, YBZ-1, SC-Leu-His + 0.5 mM 3-AT, 4 days). Settings: tags: N-Gal4 AD-HA kept; label: inside an RPR1-promoter hybrid RNA with tandem MS2 sites; ssRNA.
Chain of PUM1 PUF domain R5-KRS (Q14671 828-1176 C1007K/Q1011S): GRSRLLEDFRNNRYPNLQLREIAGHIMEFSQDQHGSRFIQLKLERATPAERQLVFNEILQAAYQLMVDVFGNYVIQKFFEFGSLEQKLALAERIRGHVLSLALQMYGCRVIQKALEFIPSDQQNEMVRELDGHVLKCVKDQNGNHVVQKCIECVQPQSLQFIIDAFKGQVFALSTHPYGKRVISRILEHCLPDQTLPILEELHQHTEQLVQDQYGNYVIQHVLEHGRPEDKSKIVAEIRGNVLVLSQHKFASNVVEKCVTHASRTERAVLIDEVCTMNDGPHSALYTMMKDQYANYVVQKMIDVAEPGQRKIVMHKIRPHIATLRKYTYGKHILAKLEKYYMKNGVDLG
In short: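 Each repeat of the Pumilio-1 PUF domain was randomized at its three base-contacting residues, and these libraries were co-expressed from a centromeric plasmid with matching RNA elements in strain YBZ-1. After four days on SC-Leu (input) or SC-Leu-His + 0.5 mM 3-AT (selection), the repeat regions were PCR-amplified and Illumina-sequenced. The interaction score compares variant frequency between input and selection as a log change, computed in log2 with a pseudocount of 1 for absent variants.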
In the case of “GGCUAGAACUAGUGGAUCCCCCGGCGCCCGGCGGCUCGAGCCCGGGUAAGUGUCAAUAGUCUGCAUGCCGCCGGGCGCCAUGCCUGCAGGUCGACUCUAGAAAACAUG”, the binding signal is reported as 3.74 log2 enrichment (interaction score). For “GGCUAGAACUAGUGGAUCCCCCGGCGCCCGGCGGCUCGAGCCCGGGUAAGUGUUAAUAGUCUGCAUGCCGCCGGGCGCCAUGCCUGCAGGUCGACUCUAGAAAACAUG”, the binding signal was 3.41 log2 enrichment (interaction score). “GGCUAGAACUAGUGGAUCCCCCGGCGCCCGGCGGCUCGAGCCCGGGUAAGUGUAAAUAGUCUGCAUGCCGCCGGGCGCCAUGCCUGCAGGUCGACUCUAGAAAACAUG” was tested, and the binding signal was 1.71 log2 enrichment (interaction score).
